Structures are written as SMILES. The campaign covered roughly 9,900 compounds. About 90 (0.9%) were called active. About 2% were inconclusive and are not listed. The sample holds actives, similar compounds and a random draw of the others, so the mix is not that of the screen. A number with no mark means an inactive call.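 Rule for the calls: active = mean normalized replicate activity at least 50 and at least half of replicates each reaching 50; inconclusive = only one of the two criteria met; inactive = neither criterion met.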

The assay can be described thus: reduction of CTGF mRNA in DLD1 cells – DLD1 colon cancer cells, RT-qPCR, single point, primary screen (AID 743449).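 Note: 0% = neutral control wells and 100% = dasatinib control wells; higher means stronger suppression of CTGF expression like dasatinib.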 To be noted: 24 h, at 12.5 µM, active compounds read high. For orientation: Quantitative PCR measures a nucleic acid by following its amplification.
The inhibition is the relative decrease from the control value, in per cent. Take `COc1cccc(C#Cc2ccc3c(c2)O[C@@H](CN(C)C(=O)CN2CCOCC2)[C@@H](C)CN([C@H](C)CO)S3(=O)=O)c1`: the inhibition is 8.35%.
With `COCC(=O)N1CC(=O)N2[C@H](CO)[C@@H](c3ccc(C#CC4CC4)cc3)[C@H]2C1` the figure was 62.3% (active); with `CCCC(=O)Nc1ccc2c(c1)C(=O)N(C)C[C@H](OC)[C@@H](C)CN(C(=O)c1ccccn1)[C@@H](C)CO2`, 25.7%.
As for `Cc1ccc(S(=O)(=O)Nc2ccc3c(c2)CC(=O)N([C@H](C)CO)C[C@@H](C)[C@H](CN(C)S(=O)(=O)c2ccccc2)O3)cc1`, the inhibition is -17.2%.
For `O=C1N[C@H](Cc2ccccc2)COCc2cnnn2CC[C@@H]1Cc1ccc(-c2ccccc2)cc1`, the inhibition is 10.4%.
As to `CO[C@H]1CN(C)C(=O)c2ccc(NC(=O)c3nc4ccccc4s3)cc2OC[C@@H](C)N(Cc2cccnc2)C[C@@H]1C`, the inhibition is 1.26%.
As for `COc1ccc(NC(=O)N2CCCCN3[C@H](CO)[C@H](c4ccc(-c5ccccc5F)cc4)[C@H]3C2)cc1`, the inhibition is -50.7%.
The value for `CN1C(=O)c2cc(NC(=O)c3cccc(F)c3)ccc2OC[C@@H]2O[C@@H](CC(=O)NCc3ccccc3Cl)CC[C@@H]21` was 36%.
As to `COc1ccc(S(=O)(=O)Nc2ccc3c(c2)C(=O)N([C@@H](C)CO)C[C@@H](C)[C@@H](CN(C)Cc2ccc(C(F)(F)F)cc2)OCCCC[C@H](C)O3)cc1`, the inhibition is -37.9%.
Take `O=C(C[C@@H]1C=C[C@H](NC(=O)c2cnccn2)[C@H](CO)O1)NCc1ccccc1F`: the inhibition was 7.69%.
`COCC#Cc1ccc([C@H]2[C@@H](CO)N3CCCCN(Cc4cccnc4)C[C@H]23)cc1`: the inhibition is -7.41%.
On to `O=C(c1cccc(F)c1)N1CCCCN2[C@H](C1)[C@H](c1ccc(C#CC3(O)CCCC3)cc1)[C@@H]2CO`, for which the inhibition is 24%.
Regarding `C[C@@H]1CN([C@@H](C)CO)S(=O)(=O)c2ccc(C#Cc3cccc(F)c3)cc2O[C@H]1CN(C)S(=O)(=O)c1cn(C)cn1`, the inhibition is 8.89%.
The value for `CN1C(=O)c2cc(NC(=O)Cc3cccs3)ccc2OC[C@H]2O[C@H](CC(=O)NCCc3ccncc3)CC[C@@H]21` was -70.9%; that for `Cc1ccc(S(=O)(=O)Nc2ccc3c(c2)CC(=O)N([C@@H](C)CO)C[C@H](C)[C@@H](CN(C)S(=O)(=O)c2ccccc2)O3)cc1` was -31.9%.
`C[C@H]1CN([C@@H](C)CO)C(=O)c2cc(C#Cc3ccccc3)cnc2O[C@H]1CN(C)C(=O)c1ccccc1`: the inhibition was 65.3% (active).
In the case of `COc1ccccc1NC(=O)N1CCCCN2[C@@H](CO)[C@H](c3ccc(-c4cccc(C#N)c4)cc3)[C@@H]2C1`, the inhibition was 75% (active).
`COc1cccc(S(=O)(=O)N[C@H]2CC[C@@H](CC(=O)NC3Cc4ccccc4C3)O[C@H]2CO)c1`: the inhibition is 0.76%.
As for `O=C(Nc1ccc(C(F)(F)F)cc1)Nc1ccc2c(c1)[C@@H]1C[C@H](CC(=O)N3CCc4ccccc4C3)O[C@H](CO)[C@@H]1O2`, the inhibition is -58%.
With `CC(C)N(C[C@H]1N[C@H](CO)[C@H]1c1ccccc1)S(=O)(=O)c1ccccc1` the figure was -1.38%; with `COc1ccc(C(=O)N2C[C@@H]3[C@H](c4ccccc42)[C@H](CO)N3C(=O)NC(C)C)cc1`, -12.1%; with `C[C@@H]1CN([C@H](C)CO)C(=O)CCCn2nncc2CO[C@@H]1CN(C)Cc1cccc(C(F)(F)F)c1`, 61.3% (active).
Consider `C[C@H](CO)N1C[C@H](C)[C@H](CN(C)Cc2ccc3c(c2)OCCN3C)OCc2ccccc2-c2ccccc2C1=O`, for which the inhibition is -137%.
As to `CC(C)(C)[S@](=O)N1Cc2cc(C(=O)NCCc3ccncc3)nc(-c3cccc(-c4cccc(C#N)c4)c3)c2[C@@H]1CCO`, the inhibition is 79.3% (active).
Consider `C[C@H](CO)N1C[C@H](C)[C@@H](CN(C)Cc2ccc(Oc3ccccc3)cc2)OCc2ccccc2-c2ccccc2C1=O`, for which the inhibition is -10.6%.
With `C[C@H]1CN([C@@H](C)CO)C(=O)c2cc(NC(=O)C3CC3)ccc2O[C@@H]1CN(C)S(=O)(=O)c1ccccc1` the figure was -17.4%.
In the case of `CCS(=O)(=O)Nc1ccc2c(c1)C(=O)N(C)[C@H]1CC[C@@H](CC(=O)N3CCN(C)CC3)O[C@H]1CO2`, the inhibition is 15.7%.
`CO[C@H](CN(C)S(=O)(=O)c1ccc(C)cc1)[C@H](C)CN([C@@H](C)CO)S(=O)(=O)c1cccc(Cl)c1`: the inhibition was 1.44%.
On to `C[C@H](CO)N1C[C@H](C)[C@@H](CN(C)S(=O)(=O)c2ccc([N+](=O)[O-])cc2)OCc2ccccc2-c2c(n(C)c3ccccc23)C1=O`, for which the inhibition was 63.8% (active).
Turning to `COc1ccc([C@H]2C/C=C\C[C@H](c3ccc4c(c3)OCO4)NC(=O)[C@H](c3ccccc3)CC(=O)N2)c(OC)c1`, the inhibition is -62.1%.
For `COCC(=O)N1CC[C@@H]2[C@H](CO)Nc3ccc(C#Cc4ccc(F)cc4)cc3[C@@H]21`, the inhibition is 51.2% (active).
In the case of `CS(=O)(=O)N1[C@@H](C#N)[C@H](c2ccc(C#Cc3cccc(F)c3)cc2)[C@@H]1CO`, the inhibition is -161%.
Regarding `CS(=O)(=O)N1CC(=O)N2[C@H](CO)[C@@H](c3ccc(C#Cc4ccc(F)cc4)cc3)[C@H]2C1`, the inhibition is 43.4%.
Consider `CS(=O)(=O)N1CC(=O)N2[C@H](C1)[C@H](c1ccc(C#Cc3ccc(F)cc3)cc1)[C@@H]2CO`, for which the inhibition was -7.23%.
For the compound `C[C@H]1CN([C@@H](C)CO)C(=O)c2cccc(NC(=O)c3ccc(-c4nccs4)cc3)c2O[C@H]1CN(C)C(=O)Nc1ccc(C(F)(F)F)cc1`, the inhibition was 11.6%.
For `Cc1ccccc1-c1ccc([C@H]2[C@@H](CO)N3CCCCN(S(=O)(=O)Cc4ccccc4)C[C@H]23)cc1`, the inhibition was -18.5%.
In the case of `CCC(=O)N1Cc2cc(C(=O)NCc3cccc(F)c3)nc(-c3cccc(C4=CCCC4)c3)c2[C@H]1CCO`, the inhibition was 50.2% (active).
`O=S(=O)(c1ccccc1)N1CCCCN2[C@H](CO)[C@H](c3ccc(C#CC4CCCC4)cc3)[C@H]2C1`: the inhibition is -84.2%.
As for `CCCNC(=O)N(C)C[C@H]1[C@H](c2ccccc2)[C@@H](CO)N1C(=O)c1ccccc1`, the inhibition is 13.1%.
Regarding `O=C(CC1CC1)N1CC(=O)N2[C@@H](CO)[C@H](c3ccc(C#Cc4cccc(F)c4)cc3)[C@@H]2C1`, the inhibition is 33%.
As to `CS(=O)(=O)N1[C@H](CO)[C@@H](c2ccc(-c3ccccc3F)cc2)[C@@H]1C#N`, the inhibition is 16.4%.
For `CO[C@@H](CN(C)S(=O)(=O)c1ccc(C)cc1)[C@@H](C)CN([C@H](C)CO)S(=O)(=O)c1cccc(Cl)c1`, the inhibition was 74.7% (active).
Regarding `C[C@@H]1CCCCO[C@@H](CN(C)CC2CCCCC2)[C@@H](C)CN([C@@H](C)CO)C(=O)c2cc(NS(C)(=O)=O)ccc2O1`, the inhibition was 2.58%.
In the case of `COc1ccccc1NC(=O)N1CCCCN2[C@H](CO)[C@@H](c3ccc(-c4cccc(C#N)c4)cc3)[C@H]2C1`, the inhibition is -21.9%.
With `COc1ccc(S(=O)(=O)Nc2ccc3c(c2)C(=O)N([C@H](C)CO)C[C@H](C)[C@@H](CN(C)C(=O)Nc2c(C)noc2C)OCCCC[C@H](C)O3)cc1`, the inhibition was -7.64%.
With `COc1ccc(CN(C)C[C@@H]2Oc3ccc(NC(=O)Nc4ccc5c(c4)OCO5)cc3CC(=O)N([C@@H](C)CO)C[C@H]2C)cc1`, the inhibition is 13.9%.
The value for `C[C@@H]1CN([C@@H](C)CO)C(=O)c2ccccc2-c2ccccc2CO[C@@H]1CN(C)Cc1ccccc1C(F)(F)F` was -64.4%.
Regarding `CCN1[C@@H]2c3ccc(C4=CCCC4)c(=O)n3C[C@@H]2[C@@H](CO)[C@@H]1C(=O)NC1Cc2ccccc2C1`, the inhibition was -18.3%.
On to `COCC(=O)Nc1ccc2c(c1)[C@H]1C[C@@H](CC(=O)N3CCOCC3)O[C@H](CO)[C@H]1O2`, for which the inhibition was -2.81%.
With `CCCN1C[C@H](C)[C@@H](OC)CN(C)C(=O)c2cc(NS(=O)(=O)c3ccccc3)ccc2OC[C@H]1C` the figure was 2.69%; with `CN1CCN(C(=O)C[C@H]2CC[C@@H]3[C@@H](COc4ccc(NC(=O)C5CCOCC5)cc4C(=O)N3C)O2)CC1`, 27.7%; with `C[C@@H]1CN([C@H](C)CO)C(=O)c2cccc(NC(=O)c3nc4ccccc4s3)c2O[C@H]1CN(C)C(=O)Nc1ccc2c(c1)OCO2`, 73% (active).
Regarding `CO[C@@H](CN(C)S(=O)(=O)c1ccc(C)cc1)[C@@H](C)CN([C@@H](C)CO)S(=O)(=O)c1cccc(Cl)c1`, the inhibition is 38.7%.
As for `O=C(C[C@H]1CC[C@H]2[C@@H](COC[C@@H](O)CN2C(=O)Nc2ccccc2)O1)NCc1ccccc1F`, the inhibition is 8.8%.
Turning to `CCCNC(=O)N1[C@H](C#N)[C@@H](c2ccc(C#Cc3cccc(F)c3)cc2)[C@@H]1CO`, the inhibition is 69.7% (active).
With `CCC(=O)N1C[C@@H](C)[C@@H](OC)CN(C)C(=O)c2cc(NC(=O)Nc3ccc(Cl)cc3)ccc2OC[C@@H]1C`, the inhibition is 15%.
As to `COc1ccc(S(=O)(=O)Nc2ccc3c(c2)C(=O)N([C@H](C)CO)C[C@H](C)[C@@H](CN(C)S(=O)(=O)c2ccc(Cl)cc2)OCCCC[C@H](C)O3)cc1`, the inhibition was -8.83%.
Consider `O=C([C@H]1[C@H](CO)[C@H]2Cn3c(ccc(-c4ccc(F)cc4)c3=O)[C@H]2N1Cc1cocn1)N1CCCCC1`, for which the inhibition was 53.6% (active).
Turning to `CC(C)[C@@H]1CC=CC[C@@H](C)Oc2ccccc2C(=O)N(C)[C@H](Cc2ccccc2)C(=O)N1` (mixture of isomers), the inhibition was 38.9%.
With `O=C(C1CCOCC1)N1C[C@H]2[C@@H](c3ccccc31)[C@H](CO)N2C(=O)Cc1ccccn1` the figure was -3.22%.
